# Test results published in PubChem BioAssay (NCATS).
# Records with an inconclusive call do not appear. Active and inactive are the calls of the source. The call rests on the fitted dose curve.
# Assay: qHTS Assay for Lipid Storage Modulators (AID 1519)
# Conditions: Drosophila S3 cells, BODIPY lipid droplet/cell ratio, laser cytometry; cells loaded with oleic acid
# How it was run: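 Cells seeded at 5,000 per well were treated with compounds over a concentration series and loaded with oleic acid (400 uM, as added). Lipid droplet fluorescence (488 nm excitation, 500-530 nm channel) was read by laser-scanning cytometry and normalized to 20 uM Triacsin C.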
# Potency means the concentration at half of the fitted maximal effect.
smiles,measurement,value
CCCCCCCCCCCCCCCC[n+]1ccccc1,Potency,10 µM (active)
